# Only some compounds are listed: those with a hit (about 0.67% of all), similar ones and a draw of the others.
# Vc quorum ag-1 – quorum light induction in luxS cqsA deficient V. cholerae; V. cholerae BH1578 lux reporter, luminescence, 6 h; activation, % at 18.7 µM; 350,000 compounds, 0.16% hits; AID 588436; in the data active = activation mostly above about 9.7%, no sharp cut-off
# TcdB GH inh – blocks C. difficile toxin B glycohydrolase activity | P18177 | TcdB glycohydrolase enzymatic assay, plate reader | inhibition, % at 9.99 µM | 350,000 compounds, 0.24% hits; in the data active = inhibition above about 10%
# Sa RN4220 lethal – kills Staphylococcus aureus RN4220 | S. aureus RN4220 growth, OD600, 16 h | inhibition, % (concentration not given with the values) | 330,000 compounds, 0.33% hits; in the data active = inhibition above about 85%;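 note: plate controls were untreated cells for no effect and reference antibiotic for full effect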
# Sa ugtP lethal – kills S. aureus RN4220 lacking UgtP | AID 1259309 | 330,000 compounds, 0.54% hits | growth inhibition, % (test concentration not listed) | S. aureus RN4220 ugtP deletion, OD600 growth, 16 h; in the data active = growth inhibition above about 68%;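 note: plate controls were untreated wells for no effect and antibiotic for full effect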
# Vc quorum ag-2 – inducers of V. cholerae quorum light production without autoinducers. shares compounds with Vc quorum ag-1. AID 602243. activation, % at 50 µM. 620 tested, under 10 active. V. cholerae BH1578 lux reporter, luminescence, 6 h; call rule not given here
# HeLa 24h tox – kills HeLa cells within 24 hours | shares compounds with Vc quorum ag-1 | HeLa viability, CellTiter-Glo ATP luminescence | activity change, negative = cytotoxicity, % at 35 µM | 25 tested, under 10 active | AID 624140;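 active = signal drop with fitted half-maximal concentration at or below twice the highest valid dose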
# * marks the source's active call; other numbers are inactive results; i = inactive; . = not tested or not shown; + = active, no number.
SMILES,Vc quorum ag-1,TcdB GH inh,Sa RN4220 lethal,Sa ugtP lethal,Vc quorum ag-2,others
COc1cccc(-c2nc(OC(C)C)c3ccccc3n2)c1,25*,.,-15,94*,1,
O=C(NC(=S)Nc1ccc(N2CCOCC2)cc1)c1cccc(Cl)c1Cl,i,0,7,0,.,
Cc1cccc(N2CCN(C(=O)C34CC5CC(CC(C5)C3)C4)CC2)c1C,22*,.,-1,-1,1,
O=C(NN=C/C(Cl)=C/c1ccccc1)c1ccccc1F,.,.,8,6,.,
Brc1cc2[nH]cnc2c2ccccc12,-6,5,3,-21,.,
Cc1ccc(S(=O)(=O)N2Cc3ccccc3CC2C(=O)Nc2ccc3c(c2)OCO3)cc1 (stereo not given),3,.,6,9,2,
CCCCOC(=O)n1c(=O)oc2ccccc21,231*,.,2,8,118,
CC(C)C(NC(=O)c1ccc(S(=O)(=O)N2CCOCC2)cc1)c1nc2ccccc2[nH]1 (stereo not given),14,.,-2,8,0,
CCOC(=O)c1cccc(C2=CC(=O)CC(c3ccc(OC)c(OC)c3)C2)c1 (stereo not given),.,.,14,-4,.,
O=C1CCCC=CCC(CC(=O)N(CCO)Cc2ccccc2)C(=O)NC(Cc2ccccc2)CO1 (stereo not given),.,.,1,-10,.,
CCCCN1C(=O)C(O)(CC(=O)c2ccccn2)c2ccccc21 (stereo not given),44*,0,4,1,200,
NC(Cc1ccccc1)C(=O)N1CCOCC1 (stereo not given),.,.,2,0,.,
Cc1ccc(C)c(S(=O)(=O)N2CCN(C(=O)c3n[nH]c(=O)c4ccccc34)CC2)c1,32*,0,4,3,323,
COC(=O)C1=C(c2ccc(Cl)c(C(F)(F)F)c2)CC2CCC1N2C(=O)NCCO (stereo not given),.,.,3,-6,.,
O=C(NC(=S)Nc1ccc(Cl)cc1)c1ccccc1,6,2,4,24,.,
O=C(NCCC(=O)N1CCCCC1)c1ccc(Br)cc1,11,0,2,3,6,
COc1ccc(SCCN2CCC(C)CCC2=O)cc1 (stereo not given),.,.,8,-1,.,
O=C(Cn1cccc1C(=O)c1ccccc1)NCCN1CCCCCC1,12,.,2,1,0,
COc1ccc(CCNC(=O)CC(C)=NNC(=O)COc2ccc(C)cc2Br)cc1OC,.,.,5,9,.,
O=C(OCc1cc(=O)n2ccsc2n1)c1ccc(OC(F)F)cc1,13,0,3,1,0,
CCC(CC)c1nnc(NC(=O)COc2ccc3c(C)cc(=O)oc3c2)s1,25,.,0,0,0,
COc1ccc(C(=O)NN=C(C)c2cccc(NC(=O)c3ccc(F)cc3)c2)c(OC)c1,.,.,-5,-3,.,
O=C(NC(=S)Nc1ccc(S(=O)(=O)Nc2nccs2)cc1)c1ccccc1F,2,1,51,6,.,
CCCCNC(=O)CCC(=O)Nc1ccc2nc(N3CCC(C)CC3)cc(C)c2c1,0,0,0,11,.,
C=CCOC(=O)C(=O)C=Cc1coc2ccccc2c1=O,.,.,9,4,.,
SMILES,Vc quorum ag-1,TcdB GH inh,Sa RN4220 lethal,Sa ugtP lethal,Vc quorum ag-2,others
CC(=NNc1ncc(Cl)cc1Cl)c1cccs1,.,.,-2,5,.,
CCN(CC)C(=O)c1sc(NC(=O)Cc2ccc(OC)cc2)c(C#N)c1C,17*,.,-14,-4,0,
CC(C)N1CCc2c(sc(NC(=O)c3ccc4ccccc4c3)c2C(N)=O)C1,138*,-3,-9,10,1,
Cc1ccc2cc(C(c3nnnn3C3CCCC3)N3CCN(c4ccc(F)cc4)CC3)c(=O)[nH]c2c1 (stereo not given),14,.,7,3,0,
COc1ccc2sc3cccc(NCCN(C)C)c3c(=O)c2c1,.,2,.,.,.,
Cc1ccc(/C=C2\SC(=S)N(Cc3ccccc3)C2=O)o1,0,.,1,0,.,
Cc1nnc(NC(=O)COc2ccc3c(C)cc(=O)oc3c2)s1,-1,.,.,.,.,
Cc1ccc(C)c(OCCC(=O)OCC(=O)NC2CC2)c1,27,3,2,0,0,
Cc1cc(COc2ccccc2O)on1,12,.,3,5,201,
Cc1ccc(S(=O)(=O)N2CCN(C(=O)COC(=O)/C=C/c3ccc(F)cc3)CC2)c(C)c1,2,5,4,3,0,
Cc1cc(C=NN2CCN(C)CC2)c(C)n1-c1ccc(Cl)cc1,.,.,-1,-5,.,
O=C(CC(=O)NC1CCCCC1)NN=Cc1ccccc1[N+](=O)[O-],.,.,2,14,.,
Cc1ccc(S(=O)(=O)Nc2cc(C(=O)NCCN(C)C)ccc2N2CCCCC2)cc1,17*,.,-17,-13,0,
Cc1cc(C)cc(OC(=O)c2cccnc2)c1,32*,0,1,0,0,
CCOC(=S)SCC(=O)Nc1nc(-c2ccccc2)cs1,-1,.,-5,38,.,
O=C(COC(=O)C1CCN(c2ccc(C(F)(F)F)cn2)CC1)NC1CCCCC1,14,0,1,1,0,
CN(C)CC1CC/C(=C\c2ccc(O)cc2)C1=O (stereo not given),i,4,.,.,.,
COC(=O)c1ccc(-c2nc3cc(Cl)c(N)cc3s2)cc1,25*,.,-1,1,0,
CCOc1ccc(C=Nn2cnnc2)cc1,.,.,5,1,.,
CN(C(=O)COc1ccccc1)C1CCS(=O)(=O)C1 (stereo not given),0,-1,0,6,.,
COc1ccc(OCc2nnc3n2N=C(c2ccc(OC)cc2)CS3)cc1,27,-4,10,11,3,
CCOc1ccccc1C(=O)NN=Cc1c[nH]c2ccccc12,.,.,3,7,.,
COc1cc(C=NNC(=O)c2cccnc2)ccc1OC(=O)c1ccco1,.,.,3,0,.,
COCc1nnc(NS(=O)(=O)c2ccc(OC)cc2)s1,i,2,-1,2,.,
Cc1ccc(Cn2c(SCC(C)C)nc3c2c(=O)[nH]c(=O)n3C)cc1,25*,.,-3,4,2,
SMILES,Vc quorum ag-1,TcdB GH inh,Sa RN4220 lethal,Sa ugtP lethal,Vc quorum ag-2,others
Cc1ccccc1Nc1n[nH]c(=S)s1,i,2,.,.,.,
CCCn1nnnc1NCc1ccc(C(C)C)cc1,.,2,2,14,i,HeLa 24h tox=6
O=C(NCCC(=O)N1CCCCCCC1)c1ccc(Br)cc1,-1,0,-2,3,.,
O=C(O)CCCN1C(=O)/C(=C\c2ccccc2OCc2ccccc2)SC1=S,0,-5,27,16,.,
CCCCn1c(SCC(=O)Nc2nccs2)nc2ccccc2c1=O,0,.,5,5,.,
OC(CBr)C(O)C(O)C(O)CBr (stereo not given),.,.,5,-2,.,
CCC(Oc1ccccc1)C(=O)Nc1ccc(-c2nnc(-c3ccco3)o2)cc1 (stereo not given),17*,.,6,-3,0,
CNC(=O)C1CCN(S(=O)(=O)c2c(C)noc2C=Cc2ccc(C)cc2)CC1,.,.,5,4,.,
COc1ccc(N2CC(C(=O)Nc3cc(C(F)(F)F)ccc3N3CCCC3)CC2=O)c(OC)c1 (stereo not given),19,1,1,3,5,

# Assay outcomes as filed in PubChem BioAssay.
